A selection: hits, their analogues and other compounds. The true share with any hit is near 1.1%.
LANA DNA inh: blocks KSHV LANA C-terminal domain binding to DNA; MBP-C-LANA/FAM-LBS DNA binding, fluorescence polarization; inhibition, % at 9 µM; 340,000 compounds, 0.078% hits; AID 504423;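 active = highest replicate inhibition at or above 60% at 9 µM, even if other replicates fall short; inactive = all replicates below 60% inhibition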;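 also: 0% = neutral control wells and 100% = 4 µM acridine orange control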
N-glyco inh: blocks N-linked glycosylation in D54 reporter cells | reporter increase, % at 12.5 µM | 360,000 compounds, 0.23% hits | D54 ERlucT glycosylation luciferase reporter, 24 h; percent of 100 nM tunicamycin response;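 active = mean luciferase reporter signal, scaled so untreated is 0 and the glycosylation-blocking control 100, at or above a set limit in every replicate; inconclusive = mean reaches the limit but not every replicate does; inactive = mean below the limit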;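 also: luciferase carries N-glycosylation sites so blocking glycosylation raises the light; 0% = median of neutral control wells and 100% = median of 100 nM tunicamycin wells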
NSD2 HMT inh: inhibitors of human histone methyltransferase NSD2; O96028; NSD2 peptide methylation, AlphaScreen, 120 min; inhibition, % at 12.5 µM; 310,000 compounds, 0.54% hits; AID 743445; in the data active = inhibition above about 50%
Keap1 Nrf2 FP: Keap1-Nrf2 (human) interaction inhibition. Q14145. Keap1 Kelch-Nrf2 peptide fluorescence polarization, 1536-well. inhibition, % at 9.4 µM. 340,000 compounds, 0.15% hits; in the data active = inhibition above about 12%; inconclusive = no clear call, values can overlap the other calls; inactive = below about 7.3%;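 also: human Keap1 Kelch domain with fluorescein labeled Nrf2 9mer peptide probe; 0% = neutral control wells and 100% = peptide positive control; higher means more block of Keap1 binding to Nrf2 peptide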
Casp6 inh: caspase-6 (human) enzyme inhibition; P55212; purified caspase-6, Z-VEID-R110 cleavage fluorescence; inhibition, % at 12.5 µM; 350,000 compounds, 0.53% hits; AID 686996;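 active = mean inhibition across replicates at least about 35%, with every replicate also reaching that limit, limit read from the data; inconclusive = only one of the two criteria met; inactive = neither criterion met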;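 also: 0% = median of neutral control wells and 100% = no fluorescence left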
HDAC3 inh: blocks human histone deacetylase 3; 320,000 compounds, 0.15% hits; inhibition, % at 8.3 µM; recombinant HDAC3, fluorogenic peptide/trypsin coupled, fluorescence; O15379; AID 2718; in the data active = inhibition above about 26%, passing the limit was not always enough; inconclusive = no clear call, values can overlap the other calls
Active calls of the source: *; ! = repeats disagree.

For O=C1NC(=O)N(Cc2ccccc2)C(=O)/C1=C/C=C/c1ccco1 the results were LANA DNA inh -0.6, N-glyco inh 32.1*, NSD2 HMT inh 28.1, Keap1 Nrf2 FP 5.0, Casp6 inh 38.6* and HDAC3 inh 5.5.
Screening CCCCn1nnnc1C(CCSC)N1CCC(n2c(=O)[nH]c3ccccc32)CC1 (stereo unspecified) returned N-glyco inh -0.5 and Casp6 inh 49.6*.
For COC(=O)[C@@H]1[C@@H](CO)[C@@H]2Cn3c(ccc(-c4ccccc4F)c3=O)[C@H]1N2C(=O)C1CC1 the results were Casp6 inh -2.7.
Screening CN1CCC2(CC1)C(C#N)=C(N)NC(S)=C2C#N returned LANA DNA inh 15.1, N-glyco inh 1.1, NSD2 HMT inh 45.5, Keap1 Nrf2 FP 5.8, Casp6 inh 47.3*! and HDAC3 inh -1.1.
O=C(NC1CN2CCC1CC2)c1cccc(Cl)c1 (stereo unspecified) was read as LANA DNA inh 1.1, N-glyco inh -6.8, NSD2 HMT inh -1.3, Keap1 Nrf2 FP 0.5, Casp6 inh -22.6 and HDAC3 inh -16.9.
`COc1ccc(C(=O)N/N=C/C23CC[C@@H](O)CC2(O)CC[C@@H]2[C@@H]3CCC3(C)C(C4=CC(=O)OC4)CCC23O)cc1` (stereo partly specified) gave LANA DNA inh 0.4, N-glyco inh 37.7*, NSD2 HMT inh 0.8, Keap1 Nrf2 FP 1.2 and Casp6 inh 21.0.
Screening CC12CC[C@H]3[C@@H](CCC4(O)C[C@H](O)CCC34/C=N/NC(=O)c3ccccc3O)C1(O)CCC2C1=CC(=O)OC1 (stereo partly specified) returned LANA DNA inh -2.6, N-glyco inh 31.7*, NSD2 HMT inh -1.4, Keap1 Nrf2 FP -5.7, Casp6 inh 16.2 and HDAC3 inh 0.7.
`O=C(Cc1ccccn1)N1CCCCN2[C@H](CO)[C@@H](c3ccc(-c4ccccc4F)cc3)[C@@H]2C1` gave Casp6 inh -2.3.
COc1cc2c(cc1OC)-c1c(OC)c(OC)cc3c1C(C2)N(C)CC3 (stereo unspecified) was read as LANA DNA inh 2.0, N-glyco inh -0.5, Keap1 Nrf2 FP -1.6, Casp6 inh 68.5* and HDAC3 inh -6.2.
For COc1ccc(C#Cc2ccc([C@H]3[C@H]4CN(C(=O)Cc5cccnc5)CCCCN4[C@H]3CO)cc2)cc1 the results were Casp6 inh 2.6.
Screening O=C1NC(=O)N(CCc2ccc(F)cc2)C(=O)/C1=C/c1ccco1 returned LANA DNA inh 5.7, N-glyco inh 3.7, Keap1 Nrf2 FP -9.6, Casp6 inh 82.6* and HDAC3 inh -3.9.
`O=C(NC1CCCCC1)Oc1cc2oc(=O)sc2cc1Cl` gave LANA DNA inh -0.1, N-glyco inh 1.4, NSD2 HMT inh 67.1*, Keap1 Nrf2 FP -9.9, Casp6 inh 13.9 and HDAC3 inh 0.8.
Screening COC(=O)C1=Nc2ccccc2/C1=C\c1c(O)n(-c2ccc(OC)cc2)c(=O)[nH]c1=O returned LANA DNA inh 1.1, N-glyco inh -1.7, NSD2 HMT inh 3.1, Keap1 Nrf2 FP 0.1 and HDAC3 inh 2.6.
For Cc1ccc(NP(=O)(Oc2ccccc2F)Oc2ccccc2F)cc1C the results were LANA DNA inh -0.8, N-glyco inh -1.9, NSD2 HMT inh -2.1, Keap1 Nrf2 FP 2.6 and HDAC3 inh 29.6*.
CN1[C@H](CO)[C@H]2c3ccccc3NC[C@H]21 was read as Casp6 inh -3.1.
O=C(Cc1cccnc1)N1CCCCN2[C@H](CO)[C@@H](c3ccc(C#CC4CC4)cc3)[C@@H]2C1 was read as Casp6 inh 0.5.
`COc1cc2c(cc1O)C[C@H]1NCCc3cc4c(c-2c31)OCO4` gave LANA DNA inh -6.0, N-glyco inh 18.1, Keap1 Nrf2 FP -1.6, Casp6 inh 16.1 and HDAC3 inh -13.9.
Screening O=C1NC(=S)NC(=O)C1=Cc1cccn1-c1ccc(O)cc1 returned LANA DNA inh 13.1, N-glyco inh -0.5, Keap1 Nrf2 FP 0.9 and Casp6 inh 88.1*.
Cc1cccc(OCCn2cccc2/C=C2/C(=O)NC(=O)N(Cc3ccco3)C2=O)c1 was read as N-glyco inh 3.2, NSD2 HMT inh 13.0 and Casp6 inh 44.2*.
`CN1Cc2c(c(C#N)c(N)n(C)c2=S)CC1(C)C` gave LANA DNA inh 22.4, N-glyco inh 1.8, Keap1 Nrf2 FP 16.1* and HDAC3 inh -18.2.
C[C@H]1CCCC(=O)CCC/C=C/c2cc(O)cc(O)c2C(=O)O1 was read as LANA DNA inh -3.7, N-glyco inh -7.0, Keap1 Nrf2 FP -4.7, Casp6 inh -0.8 and HDAC3 inh -1.0.
Screening O=C(Cc1ccccn1)N1CCCCN2[C@H](CO)[C@H](c3ccc(C#Cc4ccccc4)cc3)[C@@H]2C1 returned Casp6 inh -1.3.
`CCC(=O)N1[C@@H]2Cn3c(ccc(-c4cccc(F)c4)c3=O)[C@H]1[C@@H](C(=O)OC)[C@@H]2CO` gave Casp6 inh 0.3.
Screening O=C1NC(=O)N(Cc2ccco2)C(=O)/C1=C\c1cccn1CCOc1ccc(Cl)cc1 returned LANA DNA inh 0.7, N-glyco inh 3.4, NSD2 HMT inh 19.4, Keap1 Nrf2 FP -0.3, Casp6 inh 67.5* and HDAC3 inh 5.2.
`CC(C)OCCCNC(=O)c1c(N)n(CC2CCCO2)c2nc3ccccc3nc12` (stereo unspecified) gave LANA DNA inh -1.2, N-glyco inh 3.4, NSD2 HMT inh 98.5*, Keap1 Nrf2 FP -6.6, Casp6 inh 55.2* and HDAC3 inh -35.6.
For N#Cc1cccc(-c2ccc([C@H]3[C@H](CO)N4CCCCN(C(=O)Cc5ccccc5)C[C@@H]34)cc2)c1 the results were Casp6 inh 0.1.
CCOc1cc(C=C2C(=O)NC(=S)NC2=O)ccc1O was read as LANA DNA inh 2.9, N-glyco inh 0.0, NSD2 HMT inh 7.3, Keap1 Nrf2 FP 12.3* and Casp6 inh 7.9.
CC=Cc1ccc2n(c1=O)C[C@H]1[C@H](CO)[C@@H](C(=O)OC)[C@@H]2N1CC1CC1 (mixture of isomers) was read as Casp6 inh 2.4.
Screening COc1cc2c(cc1OC)-c1c3c(cc4c1[C@@H](C2)N(C)CC4)OCO3 returned LANA DNA inh -23.4, N-glyco inh inconclusive, Keap1 Nrf2 FP 1.8, Casp6 inh 48.0* and HDAC3 inh -16.4.
CCN1C(=O)C(=C/C=C/c2ccco2)C(=O)N(CC)C1=S was read as LANA DNA inh 1.8, N-glyco inh 4.8, NSD2 HMT inh 46.8, Keap1 Nrf2 FP -97.4, Casp6 inh 57.7* and HDAC3 inh 2.4.
`CC=Cc1ccc2n(c1=O)C[C@@H]1[C@@H](CO)[C@H](C(=O)OC)[C@H]2N1C(=O)CC` (mixture of isomers) gave Casp6 inh -1.2.

Bioassay records from PubChem.
